MEKK3 PB1 HTS = modulators (inhibitors or enhancers) of MEK5 binding to human MEKK3 PB1 domain | Q99759 | bead-based flow cytometry, Alexa488-MEK5 binding to MEKK3; actives lie on both sides; 0 = blocked by unlabeled MEK5, 100 = vehicle | binding response (% of control), % at 10 µM | 1.4% of 290,000 active | AID 1529;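 active = binding response more than 3 SD above or below the average of its plate-row segment, actives on both sides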;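 also: Alexa488 bead fluorescence after subtracting the streptavidin-only scavenger bead signal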
Target sequence (Q99759 whole entry, looked up, the tested form may be a part): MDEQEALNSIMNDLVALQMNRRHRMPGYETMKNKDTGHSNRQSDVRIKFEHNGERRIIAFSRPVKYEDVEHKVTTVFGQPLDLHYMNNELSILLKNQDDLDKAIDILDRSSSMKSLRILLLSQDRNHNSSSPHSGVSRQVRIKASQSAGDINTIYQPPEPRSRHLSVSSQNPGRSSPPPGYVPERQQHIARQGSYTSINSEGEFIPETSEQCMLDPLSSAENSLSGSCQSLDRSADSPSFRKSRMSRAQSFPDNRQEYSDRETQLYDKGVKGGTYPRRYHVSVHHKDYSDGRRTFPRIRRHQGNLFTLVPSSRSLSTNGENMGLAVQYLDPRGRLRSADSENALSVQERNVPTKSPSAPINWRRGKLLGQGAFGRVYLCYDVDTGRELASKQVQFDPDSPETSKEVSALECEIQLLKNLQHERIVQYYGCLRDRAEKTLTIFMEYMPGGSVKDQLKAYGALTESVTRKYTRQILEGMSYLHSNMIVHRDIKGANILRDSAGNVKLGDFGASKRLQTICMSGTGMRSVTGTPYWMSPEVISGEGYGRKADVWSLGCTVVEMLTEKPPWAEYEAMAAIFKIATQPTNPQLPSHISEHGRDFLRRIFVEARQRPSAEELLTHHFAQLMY
MEKK2wt PB1 HTS = raises or lowers MEK5 binding to wildtype human MEKK2 PB1 domain | 1.1% of 290,000 active | binding response (% of control), % at 10 µM | bead flow cytometry, Alexa488-MEK5 binding to MEKK2 WT; actives lie on both sides | Q9Y2U5; in the data active = binding response below about 67% or above about 130%
CRFBP-R2 agonist = CRF-BP/CRF-R2 complex agonism; AID 588473; HEK293 CRF-R2/CRF-BP, calcium dye fluorescence (FLIPR); percent of saturating CRF peptide response; activation, % at 13.2 µM; 0.46% of 350,000 active;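 active = activation of at least 50%, plus an integration ratio under a set limit after plate pattern correction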;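 also: plate controls were neutral control wells without compound for no effect and CRF at EC100 for full effect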
CRFR2-BP antag = blocks CRF-induced signaling of the CRF-BP/CRF-R2 complex; HEK293 CRF-R2/CRF-BP, CRF-induced calcium fluorescence; inhibition, % at 11.8 µM; 0.59% of 350,000 active; AID 588475;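 active = inhibition of the ligand-induced calcium signal above about 50% at the single tested concentration, limit read from the data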
MEKK2 mut-MEK5 = signal of MEK5 binding to mutant human MEKK2 PB1 domain. bead flow cytometry, Alexa488-MEK5 binding to MEKK2 mutant. percent response, % at 10 µM. 0.35% of 290,000 active; in the data active = percent response above about 24%, passing the limit was not always enough
ABCB6 inh MLPCN = blocks the human ABCB6 transporter; Q9NP58; K562-ABCB6 porphyrin accumulation, flow cytometry, 1 h; hits give low values; fluorescence ratio to DMSO, % at 10 µM; 0.19% of 360,000 active; AID 602162;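 active = fluorescence ratio to DMSO below 75%, the collection mean minus 3 SD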;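 also: signal is porphyrin accumulated inside mitochondria; 100% equals median channel fluorescence of DMSO control wells; lower ratio means ABCB6 inhibition with less porphyrin fluorescence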
ABCB6 inh CP1 = human ABCB6 transporter inhibition | AID 602430 | K562-ABCB6 porphyrin accumulation, flow cytometry, 1 h; hits give low values | ratio response (% of DMSO), % at 10 µM | shares compounds with ABCB6 inh MLPCN | 700 tested, under 10 active;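 active = repeat-averaged ratio response below 75% of DMSO, the collection mean minus 3 SD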;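 also: median porphyrin fluorescence at 575 nm with 488 nm excitation from mitochondria; lower ratio means less porphyrin signal so ABCB6 inhibition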
An asterisk follows results filed as active; nt = not tested or not shown. A selection: hits, their analogues and other compounds. The true share with any hit is near 2.9%.

SMILES | MEKK3 PB1 HTS | MEKK2wt PB1 HTS | CRFBP-R2 agonist | CRFR2-BP antag | MEKK2 mut-MEK5 | ABCB6 inh MLPCN | ABCB6 inh CP1
CCOC(=O)C1CN(S(=O)(=O)c2ccccc2)C1 | 100 | 101 | -3 | 18 | -2 | 96 | nt
NC(=O)c1ccc(NC(=O)c2ccc(COc3ccc(F)cc3)o2)cc1 | nt | nt | -1 | 2 | nt | 99 | nt
Cc1cc(N2CCN(C)CC2)nc2ccc(NC(=S)N3CCCCC3)cc12 | 101 | 125 | 0 | -1 | 9 | 99 | nt
CCNC(=O)C1(C)CCN(C(=O)c2ccc(OC)c(OC)c2)C1 (stereo not given) | nt | nt | nt | nt | nt | 104 | nt
CCOc1ccc(NC(=O)CN2CCN(CC(=O)Nc3cccc(F)c3)CC2)cc1 | 102 | 103 | -1 | 4 | 9 | 92 | nt
CCOc1ccc(OCCN2CCCCC2)cc1 | 93 | 92 | -2 | -12 | -3 | 89 | nt
Cc1ccc(NC(=S)NCCc2c[nH]c3ccccc23)cc1 | 103 | 108 | -2 | 8 | 11 | 105 | nt
CCCc1cc(C(=O)Nc2ccc(OC)cc2[N+](=O)[O-])cs1 | 101 | 98 | -2 | -2 | -2 | 93 | nt
O=c1cc(O)nc(-c2ccccc2)s1 | 99 | 101 | 3 | -4 | 1 | 101 | nt
CSc1ncccc1C(=O)NCC(c1cccs1)N1CCOCC1 (stereo not given) | nt | nt | 0 | -2 | nt | 93 | nt
Cc1cc2oc(=O)cc(CN3CCN(Cc4ccccc4)CC3)c2cc1O | 94 | 102 | -2 | 6 | -4 | 98 | nt
CC(=O)c1cccc(-c2ccnc3c2CC(C(=O)Nc2ccc(F)c(Cl)c2)O3)c1 (stereo not given) | nt | nt | nt | nt | nt | 94 | 100
O=C1CC(c2ccccc2)CC(O)=C1C=NCc1ccccc1Cl (stereo not given) | nt | nt | -2 | -35 | nt | 15* | 97
CCCCCN(C(=O)CCC(=O)OC(C)C(=O)c1ccc(CC)cc1)c1c(N)n(CCCC)c(=O)[nH]c1=O (stereo not given) | nt | nt | 37 | -31 | nt | 95 | 98
O=C(Nc1ccc(NC(=O)C2CC2)nc1)c1cccnc1 | 106 | 106 | -2 | 7 | 4 | 68* | 102
O=C(Cc1ccccc1)N/N=C/c1ccc(-c2ccc([N+](=O)[O-])cc2)o1 | 104 | 107 | 11 | -37 | 1 | 95 | nt
CCOC(=O)c1c(CSc2ccccc2)n(C)c2cc(Br)c(O)c(CN(C)C)c12 | 109 | 122 | 2 | 1 | 8 | 96 | nt
Cc1cc(C(=O)Nc2cc(S(C)(=O)=O)ccc2Cl)c(C)o1 | nt | nt | -1 | 10 | nt | 98 | nt
O=C(CSCC(=O)Nc1ccc2ccccc2c1)NCc1ccccc1 | 104 | 105 | -1 | -3 | 1 | 91 | nt
CC12CC(NC(=O)N1c1cccc(C(=O)Nc3ncn[nH]3)c1)c1ccccc1O2 (stereo not given) | 94 | 94 | -1 | 17 | -4 | 92 | nt
COc1ccc(CC(C)CC(=O)Nc2ccc(OC)cc2)cc1 (stereo not given) | 106 | 108 | -1 | 49 | 7 | 96 | nt
CC(C)C[C@H]1COc2cccc(N(C)CCO)c2S(=O)(=O)N1 | nt | nt | nt | nt | nt | 96 | nt
CN(C)c1ccc(-c2ccnc3c2CC(C)(C(=O)Nc2ccc(F)c(Cl)c2)O3)cc1 (stereo not given) | nt | nt | nt | nt | nt | 96 | 101
Cc1ccc(N(C)S(=O)(=O)c2cccc(C(=O)NCC(c3ccco3)N3CCCC3)c2)cc1 (stereo not given) | nt | nt | 0 | -2 | nt | 96 | nt
O=C(O)C1C2C=CC(C2)C1C(=O)Nc1cccc(F)c1 (stereo not given) | 101 | 100 | 2 | 7 | 0 | 58* | 101
SMILES | MEKK3 PB1 HTS | MEKK2wt PB1 HTS | CRFBP-R2 agonist | CRFR2-BP antag | MEKK2 mut-MEK5 | ABCB6 inh MLPCN | ABCB6 inh CP1
O=C(c1ccc(COc2ccc3ccccc3c2)o1)N1N=C(C(F)F)CC1(O)C(F)F (stereo not given) | 101 | 100 | 13 | -3 | -3 | 103 | 101
CCCc1cc(=O)[nH]c(SCC(=O)N2c3ccccc3NC(=O)C2(C)C)n1 | nt | nt | 0 | -11 | nt | 104 | nt
O=C(COc1ccc(Cl)cc1Cl)Nc1ccc(Cl)cn1 | 102 | 103 | 0 | -29 | 3 | 98 | nt
COc1cccc(-n2c(C)nn(C)c2=O)c1 | 104 | 102 | -1 | 16 | 3 | 97 | nt
CC(Oc1ccc(Cl)cc1Cl)c1ccnc2nc(N3CCOCC3)nn12 (stereo not given) | 107 | 103 | 3 | 2 | 3 | 74* | 99
COc1ccc2oc(-c3ccc(NC(=O)c4ccc(N5CCOCC5)c([N+](=O)[O-])c4)cc3)nc2c1 | 98 | 103 | 1 | -33 | -1 | 60* | 98
Cc1cc(NC(=O)CSc2nnnn2-c2ccc(C)c(Cl)c2)no1 | 104 | 102 | 3 | -27 | -4 | 72* | 99
COc1ccc(C(=O)Nc2cc(Cl)ccc2OC(=O)c2ccc(OC)cc2)cc1 | 108 | 98 | 0 | -3 | -2 | 100 | nt
CC1CCCCC12NC(=O)N(CC(=O)Nc1ccc3[nH]c(=O)[nH]c3c1)C2=O (stereo not given) | nt | nt | 0 | 2 | nt | 102 | nt
CC1(C(=O)NS(=O)(=O)c2ccc(C#N)cc2)CCN1C(=O)Cc1cc(F)ccc1F (stereo not given) | nt | nt | nt | nt | nt | 104 | 99
Cc1ccc(F)c(S(=O)(=O)NC(=O)C2(C)CCN2C(=O)Cc2ccccc2Cl)c1 (stereo not given) | nt | nt | nt | nt | nt | 94 | 100
CC1(C(=O)N/N=C/c2ccc3c(c2)OCO3)CC1(Br)Br (stereo not given) | 96 | 100 | -2 | 13 | 0 | 98 | nt
O=c1cc(-c2ccccc2Cl)oc2ccc([N+](=O)[O-])c(O)c12 | 108 | 97 | -2 | -4 | -2 | 99 | nt
O=C(O)C1CCN(S(=O)(=O)c2ccc(Cl)s2)CC1 | nt | nt | 1 | -16 | nt | 94 | 97
Cn1c(CSc2ccccc2)c(C#N)c2ccccc21 | 95 | 99 | -1 | 12 | -1 | 67* | 99
COCCNC(=S)N(CCc1c(C)[nH]c2ccccc12)Cc1cccnc1 | 104 | 105 | 1 | -8 | 5 | 97 | nt
Cn1ccc2cc(-c3csc(N4CCC(C(N)=O)CC4)n3)ccc21 | nt | nt | -1 | -3 | nt | 104 | nt

Bioassay records deposited in PubChem by several laboratories.
